Screening results (PubChem BioAssay)
Mtb MenB inh = blocks the Mycobacterium tuberculosis MenB enzyme; P9WNP5; MenB enzyme assay, absorbance read-out; inhibition, % (no concentration beside the values); 100,000 tested, 0.43% active; AID 540299; in the data active = inhibition above about 21%, passing the limit was not always enough
Target sequence (P9WNP5 whole entry, looked up): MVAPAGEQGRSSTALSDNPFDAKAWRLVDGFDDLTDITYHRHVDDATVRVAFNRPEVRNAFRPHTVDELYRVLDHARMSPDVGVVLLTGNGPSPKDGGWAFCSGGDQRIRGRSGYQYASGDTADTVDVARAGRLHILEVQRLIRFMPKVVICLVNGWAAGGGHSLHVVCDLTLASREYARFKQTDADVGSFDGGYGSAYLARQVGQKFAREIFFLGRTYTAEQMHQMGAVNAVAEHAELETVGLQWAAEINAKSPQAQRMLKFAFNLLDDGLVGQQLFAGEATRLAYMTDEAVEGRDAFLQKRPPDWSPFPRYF
Polio RdRp inh = inhibitors of poliovirus RNA polymerase binding and polymerization | P03300 | poliovirus polymerase elongation, fluorescence polarization; hits give low values | % elongation, % (compound at 16.7 µg/mL) | 150,000 tested, 0.66% active; in the data active = % elongation below about 90%
MbtI inh = blocks the Mycobacterium tuberculosis siderophore enzyme MbtI | purified MbtI enzyme, fluorescence intensity read-out | inhibition, % (test concentration not listed) | 100,000 tested, 0.89% active | AID 493033; in the data active = inhibition mostly above about 56%, no sharp cut-off; inactive = mostly below about 77%
AID504770 = growth inhibitors of E. coli YBA685 in a screen for V. cholerae RctB (chromosome II replication) inhibitors; E. coli YBA685 rctB-dependent plasmid, OD600 growth, 3 h; hits give low values; z-score (no concentration beside the values); 130,000 tested, 0.27% active; in the data active = z-score below about -2, passing the limit was not always enough
Numbers without * were called inactive; i = inactive; x = no result shown; ! = not active in a repeat. In the library only some 1.5% were active in any assay of this set; here they are far more common.

SMILES	Mtb MenB inh	Polio RdRp inh	MbtI inh	AID504770
Cc1nc(Cc2nnc(SCC(=O)NC(C)(C)C)o2)cs1	-19	103	-7	-0.35
CN1C(=O)C2C=CC=CC2NC1=S (configuration not stated)	-73	87*	44	0.5
CC1CN(c2nc(-c3cccs3)cc(C(F)(F)F)c2C#N)CC(C)O1 (configuration not stated)	x	x	x	-0.1
CN1CCC(N(Cc2ccc3c(c2)OCO3)C(=O)c2cn(Cc3ccccc3)c3ccsc23)CC1	24*	104	0	1.2
COc1ccc(C(=O)CSc2nnc(-c3ccco3)c(-c3ccco3)n2)cc1	30*	98	54	0.75
CCn1cc(C(=O)O)c(=O)c2cc(F)c(N3CCN(C(=S)Nc4ccc5c(c4)OCO5)CC3)cc21	-8	99	-11	-3*
Cc1ccc(C(=O)N/C(=C/c2ccccc2)C(=O)NCc2ccco2)cc1	46*	102	-22	-0.2
Brc1ccc(CNc2ccc3cn[nH]c3c2)s1	-37	58*	-14	-0.95
COc1ccccc1C1=NN(C(=S)Nc2ccccc2)C(c2ccco2)C1 (configuration not stated)	-38	101	73*	0.1
CCCN(CCC)CCCNC(=O)c1cc2c(-c3ccc(OC)c(OC)c3)nn(C)c2s1	x	83*	x	x
O=C(CSCc1nnc(-c2ccc(F)cc2)o1)Nc1ccccc1F	-7	111	17	1.9
CN(C)CCNc1ncnc2sc(-c3ccccc3)cc12	-9	87*	106	-1.1
O=C(CCn1c(=O)oc2ccccc21)Oc1cccc(Cl)c1	x	x	x	0.6
CC(C)N(C(=O)Cn1c(-c2cccnc2)ccc(C#N)c1=O)C(C)C	-21	99	13	-2.5
COc1ccc(CCNC(=O)CSc2nnc(C)s2)cc1OC	-4	102	-1	0.6
N#Cc1c(N2CCCC(O)C2)nc(N)c2c(N)nc3c(c12)CC(=O)N3C12CC3CC(CC(C3)C1)C2 (configuration not stated)	-25	39*	-14	1.3
CCN(CC)C(=O)COc1cccc2ccccc12	-18	99	10	-0.25
O=C1CSc2nnc(-c3ccccc3)n21	9	54*	0	0.3
CC1(C)C(=N)N(c2ccccc2)C(=O)N1c1ccccc1	-24	105	-11	0.15
Cc1nn(-c2ccccn2)c2c1-c1nc(-c3ccc(Cl)cc3)ncc1CC2	x	x	-20	-0.45
Cc1ccc(N2CCN(C(=O)c3cnn(-c4ccc(C)c(C)c4)c3C3CCNCC3)CC2)c(C)c1	x	74*	x	x
CSc1nc(C)cc(ON=C(C)C)n1	-21	100	-5	0.05
Cc1cc(P(=N)(N2CCOCC2)N2CCOCC2)c(C)n1-c1ccc(I)cc1	0	100	-8	-0.1
COCCN1C(=O)c2ccccc2C1=O	4	99	10	1.6
COc1cc(/C=N/NC(N)=S)ccc1OC(=O)c1ccco1	-44	100	-18	-0.9
SMILES	Mtb MenB inh	Polio RdRp inh	MbtI inh	AID504770
NC(=S)c1ccccc1N	-14	55*	41	0.65
CCn1cc(C(=O)O)c(=O)c2cc(F)c(N3CCNCC3)cc21	-9	100	163	-4.7*
CCN(CC)C(C(=O)NC1CCCCC1)c1ccc(OC)cc1 (configuration not stated)	-18	101	-7	-1.3
CCSc1nsc(NC(=O)Nc2cccc(F)c2)n1	15	102	20	-2.8*
COc1ccc(OC)c(S(=O)(=O)Nc2cccc(-c3ccc(N4CCCCC4)nn3)c2)c1	x	85*	x	x
CN(C)CCC(=O)c1ccc2c(c1)OCO2	19	102	62	-0.25
CCOC(=O)CC(NC(=O)N1CCC(CN2CCC(C)CC2)CC1)c1ccccc1 (configuration not stated)	x	49*	x	x
Cc1c(C(=O)N2CCOCC2)oc2c1-c1nn(CC(=O)NCc3cccc(F)c3)cc1CC2	x	84*	x	x
CC(C)Oc1ccc(CNC(=O)c2cnc3sc(N4CCCC4)nn3c2=O)cc1	x	15*	x	x
COc1ccc(S(=O)(=O)N2CCC(NC(=O)c3ccccc3)CC2)cc1	33*	102	0	1.4
O=C(Cn1cnc2c(oc3ccccc32)c1=O)Oc1ccccc1Cl	-19	60*	12	-0.5
CC(C)CC(=O)N=C1SC2CS(=O)(=O)CC2N1c1ccccc1 (configuration not stated)	-3	99	-17	-0.9
Cc1ccc(C(N)=S)c(=O)[nH]1	-55	85*	173	-0.2
N#Cc1c(Cl)nc(N2CCOCC2)c(Cl)c1Cl	-20	104	-9	-0.1
Cn1ccnc1SCc1nc(-c2ccccc2)no1	-7	103	-4	0.6
Cc1ccccc1N1C(=O)NC(=O)C(CCc2ccncc2)(Cc2ccc3c(c2)OCO3)C1=O (configuration not stated)	2	102	-3	0.35
Fc1ccc(C2=Nn3c(Cc4ccccc4)nnc3SC2)cc1	x	104	-12	-0.25
CCCCS(=O)(=O)CC(O)CSc1nc(-c2ccc(C)cc2)cc(-c2ccccc2)c1C#N (configuration not stated)	x	81*	x	x
CC(C)(C)c1nc(N2CCN(C(=O)c3ccco3)CC2)c2nnn(Cc3ccccc3Cl)c2n1	24*	103	23	0.85
N#CC1=C(SCc2ccccc2)SC(c2ccc(C(=O)O)cc2)NC1=O (configuration not stated)	25	86*	9	0.2
O=C1C=CC(=O)c2c(O)cccc21	7	87*!	-21	0.85
Cc1ccc2occ(CC(=O)N(Cc3ccccc3Cl)C3CCS(=O)(=O)C3)c2c1 (configuration not stated)	x	-14*	x	x
Cc1cc(=O)[nH]c(SCc2cn3ccccc3n2)n1	x	x	x	-1.4
O=C1c2ccccc2C(=O)C1c1cc(=O)[nH]c2ccccc12	-168	87*	6	-0.65
CNc1ccc2cccc(O)c2n1	-11	102	-34	-3.3*
SMILES	Mtb MenB inh	Polio RdRp inh	MbtI inh	AID504770
O=C(OCCOc1ccccc1)c1cc(=O)[nH]c2ccccc12	-17	105	-8	0.2
Cc1ccc2c(c1)c1c3n2CCN(C(=O)c2c(-c4ccccc4Cl)noc2C)C3CCC1 (configuration not stated)	7	100	-13	-0.4
Cc1snnc1C(=O)Oc1ccccc1-c1nnco1	10	78*	-61	0.6
O=C(CSc1nc2ccccc2s1)c1ccccc1	x	x	x	0.25
Cc1ccc(C)c(NC(=S)N2CCC(c3nc4ccccc4o3)CC2)c1	-65	104	-1	1.6
[O-][n+]1ccccc1Oc1ncnc2sc3c(c12)CCCC3	3	109	-27	-0.85
CCCc1ccc(OC(C)C(=O)Nc2sc3c(c2C(=O)OC)CCCCC3)cc1 (configuration not stated)	x	86*	x	x
CN(C)c1nc(Nc2ccccc2)nc(N(C)C)n1	34	99	5	-0.5
N=C1SCC(=O)N1c1nccs1	-13	102	x	-4.6*
C=CCN1C(=O)/C(=C\c2ccc(OC(=O)c3ccco3)c(OC)c2)SC1=S	-37	105	-9	-0.6
CC/C(=N\N=c1/sc2ccccc2n1C)c1ccc(OC)c(OC)c1	-27	96	4	-0.05
O=C(/C=C/c1cccs1)N1CCCCC1c1nc2ccccc2s1 (configuration not stated)	-17	97	11	-0.8
COc1ccc(CN2C(=O)C=CC2=O)cc1	x	x	x	-1.4
CC(C)CN(CC(C)C)c1nnc(N)s1	x	x	-12	-0.65
O=C(Cn1nc(C(=O)O)c2ccccc2c1=O)NC1CCCC1	7	106	-1	-0.4
Cc1ccc(N2C(=O)C=CC2=O)cc1	7	103	100*	-1.4
Cc1nc(C)c(/C(O)=C/c2nc3cc(Cl)ccc3oc2=O)o1	6	102	3	1.4
CC(C)(C)C1CCc2onc(C(=O)Nc3sc4c(c3C(N)=O)CCCC4)c2C1 (configuration not stated)	x	79*	x	x
CC(C)c1ccc(N2C(=O)C=CC2=O)cc1	-1	100	101*	-0.8
CC(C)N1CCCc2cc(CN)ccc21	29	31	x	0.3
Cc1[nH]c2ccccc2c1C(=O)COC(=O)Cn1c(=O)oc2ccccc21	-27	108	-2	-0.2
Brc1ccccc1C=Nc1cccc2cnccc12	x	81*	3	2.1
